Results reported in PubChem BioAssay (EPA / NIEHS).
Where “and” joins values, the source holds several entries; their conditions need not be identical. Identical values can stand only once. Records with an inconclusive call do not appear. The source holds several records for some structures; these can differ, active in one and inactive in another. Calls of active or inactive are those of the source. How the source made its calls: active means hit-call score of the fitted dose curve at least 0.9, where 1 is the maximum; inconclusive means response in the unintended direction; inactive means score below 0.9.

Key:
[1] = tested on: frog Estrogen Receptor (ER), gene 398734; test: ATG_frER1_XSP2: Attagene TRANS-FACTORIAL Multi-Species (XSP2) HepG2 Assay for frog Estrogen Receptor (ER) (AID 2283821);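 further: hits raise reporter mRNA above DMSO baseline so potency means agonist or activator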
Procedure: (§1) ATG_XSP2_multi-species_TRANS is a cell-based, multiplexed assay created by modifying the existing Attagene TRANS-FACTORIAL system to include a panel of nuclear receptors from some or all the following species: human (Homo sapiens), mouse (Mus musculus), frog (Xenopus laevis), zebrafish (Danio rerio), chicken (Gallus gallus), and turtle (Chrysemys picta). The ECOTOX-FACTORIAL format uses HepG2, a human liver cell line, with measurements taken at 24 hours after chemical dosing in a 24-well plate. Xsp2 included 3 nM 6-alpha-fluorotestosterone and 1.5 nM norgestrel to stimulate the androgen receptor.ATG_frER1_XSP2 is one of 29 assay components measured or calculated from the ATG_XSP2_multi-species_TRANS assay. It is designed to make measurements of mRNA induction, a form of inducible reporter, as detected with fluorescence intensity signals by Reverse transcription polymerase chain reaction (RT-PCR) and Capillary electrophoresis technology.The assay endpoint ATG_frER1_XSP2 was analyzed in the positive analysis fitting direction relative to DMSO as the negative control and baseline of activity. Using a type of inducible reporter, measures of mRNA for gain-of-signal activity can be used to understand the reporter gene at the transcription factor-level as they relate to the gene ER. Furthermore, this assay endpoint can be referred to as a primary readout, because this assay has produced multiple assay endpoints where this one serves a reporter gene function. To generalize the intended target to other relatable targets, this assay endpoint is annotated to the nuclear receptor intended target family, where the subfamily is steroidal.
Human liver HepG2 cells are transiently transfected with multiple reporter transcription units (MRTUs) in 6-well plates using FuGene 6 reagent (Roche; 3 ml FuGene/1 mg DNA). The MRTU constructs are regulated by a cis-regulating element (promoter). […] A major difference between the CIS and TRANS system is that in CIS activities of endogenous TFs are measured, whereas the TRANS assay evaluates changes in activities of exogenous, chimeric NR-Gal4 proteins. […] At the end of 24 hour incubation, total RNA was isolated using TriZol reagent (Invitrogen). The isolated RNA is then reverse-transcribed using oligo(dT) primer and Mo-MLV reverse transcriptase (Invitrogen) with DNAse I (Ambion) treatment for 30 min. […] The fragments were purified using Qiaquick PCR columns (Qiagen), analyzed on an ABI 3130xL genetic analyzer (Applied Biosystems) with peak positions identified by using a set of X-rhodamine (ROX)-labeled MapMarker1000 molecular weight standards (BioVentures). […]

[2] = tested on: zebrafish Estrogen Receptor (ER2b), gene 317733; test: ATG_zfER2b_XSP2: Attagene TRANS-FACTORIAL Multi-Species (XSP2) HepG2 Assay for zebrafish Estrogen Receptor (ER2b) (AID 2283823);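 further: fitted upward as reporter gain over DMSO so potency reflects activation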
Method in brief: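 Cells used were HepG2, transiently transfected with chimeric nuclear receptor-Gal4 reporter units. After 24 h of chemical treatment, reporter transcripts were amplified by RT-PCR, labelled and sized by capillary electrophoresis, with induction analysed relative to DMSO.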

[3] = tested on: frog Androgen Receptor (AR), gene 399456; test: ATG_frAR_XSP2: Attagene TRANS-FACTORIAL Multi-Species (XSP2) HepG2 Assay for frog Androgen Receptor (AR) (AID 2283824);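 further: actives raise reporter signal above DMSO so AC50 reflects agonist-like induction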
Method in brief: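 HepG2 cells transiently transfected with GAL4-UAS reporter units and frog (Xenopus laevis) AR-Gal4 chimera; reporter mRNA measured 24 h after dosing by RT-PCR and capillary electrophoresis. Gain of signal fitted relative to DMSO baseline.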

[4] = tested on: zebrafish Androgen Receptor (AR), gene 100005148; test: ATG_zfAR_XSP2: Attagene TRANS-FACTORIAL Multi-Species (XSP2) HepG2 Assay for zebrafish Androgen Receptor (AR) (AID 2283825);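 further: hits raise reporter mRNA above DMSO so AC50 reflects agonist-type gain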
Procedure: as §1, with “receptor.ATG_zfAR_XSP2” for “receptor.ATG_frER1_XSP2”, “ATG_zfAR_XSP2” for “ATG_frER1_XSP2”, “Using a type of inducible reporter, measures of mRNA for gain-of-signal activity can be used to understand the reporter gene at the transcription factor-level as they relate to the gene ER.” left out, “To generalize the intended target to other relatable targets, this assay endpoint is annotated to the nuclear receptor intended target family, where the subfamily is steroidal.” left out

[5] = molecular target: Estrogen receptor (Homo sapiens) (UniProt P03372); test: ATG_hERa_XSP2: Attagene TRANS-FACTORIAL Multi-Species (XSP2) HepG2 Assay for human Estrogen Receptor (ERa) (AID 2283827)
Method in brief: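 HepG2 cells transiently transfected with multiplexed GAL4-UAS reporters driven by chimeric receptor-Gal4 proteins, dosed 24 h with 3 nM 6-alpha-fluorotestosterone and 1.5 nM norgestrel present. Reporter mRNA by RT-PCR and capillary electrophoresis; gain-of-signal fit versus DMSO.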

[6] = molecular target: Peroxisome proliferator-activated receptor gamma (Homo sapiens) (UniProt P37231); test: ATG_hPPARg_XSP2: Attagene TRANS-FACTORIAL Multi-Species (XSP2) HepG2 Assay for human Peroxisome Proliferator-activated Receptor gamma (PPARg) (AID 2283829);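 further: actives raise reporter mRNA above DMSO so AC50 reflects PPARg activation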
Method in brief: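 After transfecting HepG2 with GAL4-UAS reporter constructs, cells are dosed for 24 h; total RNA is reverse-transcribed, PCR-amplified, FAM-labeled, HpaI-digested and resolved by capillary electrophoresis. Activity is measured as mRNA induction relative to DMSO.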

[7] = molecular target: mouse Peroxisome Proliferator-activated Receptor gamma (PPARg), Pparg (gene 19016) (UniProt P37238); test: ATG_mPPARg_XSP2: Attagene TRANS-FACTORIAL Multi-Species (XSP2) HepG2 Assay for mouse Peroxisome Proliferator-activated Receptor gamma (PPARg) (AID 2283830);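 further: hits are gains in reporter mRNA above DMSO so AC50 marks activation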
Method in brief: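 HepG2 cells transiently transfected with GAL4-UAS reporter units for chimeric NR-Gal4 proteins including mouse PPARg, exposed 24 h; medium contained 3 nM 6-alpha-fluorotestosterone and 1.5 nM norgestrel. Reporter mRNA quantified by RT-PCR, HpaI digestion and capillary electrophoresis, vs DMSO.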

[8] = molecular target: Nuclear receptor subfamily 1 group I member 2 (Mus musculus) (UniProt O54915); test: ATG_mPXR_XSP2: Attagene TRANS-FACTORIAL Multi-Species (XSP1) HepG2 Assay for mouse Pregnane X Receptor (PXR) (AID 2283831)
Method in brief: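 Reporter transcripts were quantified by RT-PCR, FAM primer extension, HpaI digestion and capillary electrophoresis after 24 h of chemical exposure in transiently transfected HepG2 cells carrying chimeric receptor-GAL4 constructs; DMSO served as baseline.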

[9] = tested on: frog Estrogen Receptor (ER2), gene 100174814; test: ATG_frER2_XSP2: Attagene TRANS-FACTORIAL Multi-Species (XSP2) HepG2 Assay for frog Estrogen Receptor (ER2) (AID 2283828)
Method in brief: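 Human liver HepG2, transient MRTU transfection (TRANS format, exogenous NR–Gal4). 24 h cpd exposure. Total RNA → RT → PCR → FAM label → HpaI cut → CE. Positive direction vs DMSO.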

[10] = tested on: chicken Androgen Receptor (AR), gene 422165; test: ATG_chAR_XSP2: Attagene TRANS-FACTORIAL Multi-Species (XSP2) HepG2 Assay for chicken Androgen Receptor (AR) (AID 2283819);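 further: hits raise reporter mRNA above DMSO so potency is for activation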
Procedure: as §1, with “receptor.ATG_chAR_XSP2” for “receptor.ATG_frER1_XSP2”, “ATG_chAR_XSP2” for “ATG_frER1_XSP2”, “Using a type of inducible reporter, measures of mRNA for gain-of-signal activity can be used to understand the reporter gene at the transcription factor-level as they relate to the gene ER.” left out, “To generalize the intended target to other relatable targets, this assay endpoint is annotated to the nuclear receptor intended target family, where the subfamily is steroidal.” left out

Chain of Estrogen receptor (Homo sapiens) (P03372 whole entry, looked up, the tested form may be a part): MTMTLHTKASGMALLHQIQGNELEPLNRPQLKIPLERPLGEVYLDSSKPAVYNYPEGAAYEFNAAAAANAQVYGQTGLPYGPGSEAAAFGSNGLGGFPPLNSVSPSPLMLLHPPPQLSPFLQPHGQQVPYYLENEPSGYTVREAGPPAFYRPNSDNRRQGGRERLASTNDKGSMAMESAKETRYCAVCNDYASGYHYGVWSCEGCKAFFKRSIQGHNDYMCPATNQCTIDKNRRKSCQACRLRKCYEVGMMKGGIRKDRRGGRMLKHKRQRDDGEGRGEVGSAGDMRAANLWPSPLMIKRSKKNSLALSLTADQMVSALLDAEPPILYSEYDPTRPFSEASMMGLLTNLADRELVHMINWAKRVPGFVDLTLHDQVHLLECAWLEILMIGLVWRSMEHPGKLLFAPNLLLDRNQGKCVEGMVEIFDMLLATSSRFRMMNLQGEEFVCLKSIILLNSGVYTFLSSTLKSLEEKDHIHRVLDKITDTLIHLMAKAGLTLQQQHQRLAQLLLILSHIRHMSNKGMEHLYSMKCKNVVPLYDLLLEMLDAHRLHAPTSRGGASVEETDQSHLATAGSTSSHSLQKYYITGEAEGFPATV
Chain of Peroxisome proliferator-activated receptor gamma (Homo sapiens) (P37231 whole entry, looked up, the tested form may be a part): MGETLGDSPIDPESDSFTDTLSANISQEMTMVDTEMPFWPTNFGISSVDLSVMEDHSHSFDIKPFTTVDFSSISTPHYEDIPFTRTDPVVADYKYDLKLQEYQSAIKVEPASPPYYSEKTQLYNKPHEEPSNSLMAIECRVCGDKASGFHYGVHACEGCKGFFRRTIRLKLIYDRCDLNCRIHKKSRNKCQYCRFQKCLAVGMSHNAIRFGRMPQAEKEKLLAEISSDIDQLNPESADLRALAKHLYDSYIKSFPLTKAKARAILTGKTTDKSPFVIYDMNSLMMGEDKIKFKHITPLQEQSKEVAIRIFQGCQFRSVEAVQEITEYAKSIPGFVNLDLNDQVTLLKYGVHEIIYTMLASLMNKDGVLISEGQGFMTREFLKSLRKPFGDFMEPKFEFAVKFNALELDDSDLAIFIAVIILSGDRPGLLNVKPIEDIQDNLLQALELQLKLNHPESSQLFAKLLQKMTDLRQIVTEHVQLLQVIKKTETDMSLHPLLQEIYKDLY
Chain of mouse Peroxisome Proliferator-activated Receptor gamma (PPARg), Pparg (gene 19016) (P37238 whole entry, looked up, the tested form may be a part): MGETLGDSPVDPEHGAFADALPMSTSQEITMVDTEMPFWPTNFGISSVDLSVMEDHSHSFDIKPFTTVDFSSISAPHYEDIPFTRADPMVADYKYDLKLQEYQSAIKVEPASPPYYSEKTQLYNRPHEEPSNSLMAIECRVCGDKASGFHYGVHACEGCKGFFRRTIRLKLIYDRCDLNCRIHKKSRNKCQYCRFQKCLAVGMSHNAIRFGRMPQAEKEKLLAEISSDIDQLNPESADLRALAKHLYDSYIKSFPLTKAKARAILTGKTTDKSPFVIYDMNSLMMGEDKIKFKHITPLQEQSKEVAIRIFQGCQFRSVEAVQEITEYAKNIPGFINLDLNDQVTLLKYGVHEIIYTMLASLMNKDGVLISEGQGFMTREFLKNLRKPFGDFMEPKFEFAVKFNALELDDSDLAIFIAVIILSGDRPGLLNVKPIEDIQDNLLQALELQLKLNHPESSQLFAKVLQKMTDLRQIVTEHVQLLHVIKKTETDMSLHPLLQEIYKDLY
Chain of Nuclear receptor subfamily 1 group I member 2 (Mus musculus) (O54915 whole entry, looked up, the tested form may be a part): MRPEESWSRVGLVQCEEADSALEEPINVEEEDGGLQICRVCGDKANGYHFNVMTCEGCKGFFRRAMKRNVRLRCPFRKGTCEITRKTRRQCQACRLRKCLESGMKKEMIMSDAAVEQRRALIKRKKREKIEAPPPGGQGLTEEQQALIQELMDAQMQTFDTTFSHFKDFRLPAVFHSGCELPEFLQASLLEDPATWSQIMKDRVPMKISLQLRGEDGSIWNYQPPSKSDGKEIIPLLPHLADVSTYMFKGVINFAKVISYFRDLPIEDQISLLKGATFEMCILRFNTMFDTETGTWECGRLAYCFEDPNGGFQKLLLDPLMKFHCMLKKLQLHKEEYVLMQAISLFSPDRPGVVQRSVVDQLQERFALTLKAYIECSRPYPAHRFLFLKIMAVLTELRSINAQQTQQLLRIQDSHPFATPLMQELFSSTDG

| Structure (SMILES) | outcome [1] | outcome [2] | outcome [3] | outcome [4] | outcome [5] | outcome [6] | outcome [7] | outcome [8] | AC50 [1] | AC50 [2] | AC50 [5] | AC50 [9] | AC50 [6] | AC50 [7] | AC50 [8] | outcome [10] | outcome [9] |
| --- | --- | --- | --- | --- | --- | --- | --- | --- | --- | --- | --- | --- | --- | --- | --- | --- | --- |
| CCCc1cc(=O)[nH]c(=S)[nH]1 | inactive | inactive | inactive | inactive | inactive | inactive | inactive | inactive |  |  |  |  |  |  |  |  |  |
| CC(=O)C(C)=CC1C(C)=CCCC1(C)C (stereo unspecified) |  |  |  |  |  | inactive |  |  | 27.3 µM (active) and 27.2 µM (active) | 32 µM (active) and 29.8 µM (active) | 19.8 µM (active) and 21.3 µM (active) | 27.7 µM (active) and 14.7 µM (active) | 64.4 µM (active) | 146 µM (active) and 25.2 µM (active) | 8.16 µM (active) and 12.9 µM (active) |  |  |
| C=CCOC(=O)c1ccccc1C(=O)OCC=C | inactive |  |  | inactive |  | inactive | inactive | inactive |  | 139 µM (active) and 78.9 µM (active) | 53.5 µM (active) and 100 µM (active) | 51.2 µM (active) | 43.7 µM (active) | 44.1 µM (active) | 27.5 µM (active) | inactive | inactive |
| CC(C)(C)c1cc(O)c(C(C)(C)C)cc1O | inactive |  |  |  | inactive |  |  |  |  | 49.3 µM (active) |  |  | 42.7 µM (active) | 57.5 µM (active) |  | inactive | inactive |
